This is a sample that favours compounds with a hit; in the whole collection about 5.7% have one here.
DAX1 inh-1: inhibitors of DAX1 repression of SF-1 activated StAR promoter. HEK293T StAR-luciferase reporter, SF-1/DAX-1 repression relief. inhibition, % at 6.8 µM. 370,000 tested, 1.1% active;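 active = inhibition above the mean over all tested compounds plus 3 SD, cut at about 3.6% in these data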;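 also: 0% = DAX-1 cells with DMSO and 100% = cells lacking DAX-1 with DMSO; higher inhibition means more luminescence from relief of DAX-1 repression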
DAX1 inh-2: NR0B1 (DAX1) inhibition; HEK293 Gal4-DAX1 luciferase reporter, luminescence; inhibition, % at 6.75 µM; P51843; 340,000 tested, 0.99% active;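 active = inhibition above the mean over all tested compounds plus 3 SD, cut at about 4.2% in these data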;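 also: 0% = DAX1-transfected cells with DMSO and 100% = empty-vector control cells with DMSO; inhibition shows as a rise in luminescence from relieved DAX1 repression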
AHR act: activates the human aryl hydrocarbon receptor; P35869; AHR-responsive luciferase reporter cells, luminescence; activation, % at 5 µM; 320,000 tested, 2.5% active; AID 2796; in the data active = activation above about 47%;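 also: 0% = vehicle wells and 100% = reference agonist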
Target sequence (P35869 whole entry, looked up): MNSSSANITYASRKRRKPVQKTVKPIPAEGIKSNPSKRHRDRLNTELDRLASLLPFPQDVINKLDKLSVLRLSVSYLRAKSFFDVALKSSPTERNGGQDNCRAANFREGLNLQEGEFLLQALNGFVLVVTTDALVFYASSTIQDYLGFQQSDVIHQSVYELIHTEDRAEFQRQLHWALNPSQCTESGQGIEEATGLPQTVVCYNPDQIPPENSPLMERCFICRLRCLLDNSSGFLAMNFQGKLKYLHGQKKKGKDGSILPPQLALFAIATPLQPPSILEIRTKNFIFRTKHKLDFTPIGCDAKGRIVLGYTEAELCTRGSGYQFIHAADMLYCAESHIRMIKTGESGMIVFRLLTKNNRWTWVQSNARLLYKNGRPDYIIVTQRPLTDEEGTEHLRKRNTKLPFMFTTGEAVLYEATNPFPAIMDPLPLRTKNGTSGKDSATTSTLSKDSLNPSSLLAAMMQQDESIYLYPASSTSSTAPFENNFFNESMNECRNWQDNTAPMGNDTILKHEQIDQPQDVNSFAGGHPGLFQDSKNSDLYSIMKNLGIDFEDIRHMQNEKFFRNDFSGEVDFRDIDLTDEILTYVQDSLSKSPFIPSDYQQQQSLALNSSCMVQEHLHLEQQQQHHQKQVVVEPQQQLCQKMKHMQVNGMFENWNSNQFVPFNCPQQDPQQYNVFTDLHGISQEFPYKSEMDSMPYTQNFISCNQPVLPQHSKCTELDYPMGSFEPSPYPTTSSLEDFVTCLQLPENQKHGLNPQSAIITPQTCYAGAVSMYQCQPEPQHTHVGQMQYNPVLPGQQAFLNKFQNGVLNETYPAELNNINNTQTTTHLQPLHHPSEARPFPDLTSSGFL
hgDAF-12 ag: hgDAF-12 agonism, primary luciferase screen; HEK293 GAL4-hgDAF12 UAS-luciferase reporter, agonist luminescence; normalized to butyrate control; activation, % at 6.8 µM; 370,000 tested, 1.8% active; AID 687014;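 active = activation above a cutoff set at the mean of all screened compounds plus 3 SD, cut at about 10% in these data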;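 also: 0% = DMSO wells and 100% = sodium butyrate wells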
ssDAF-12 act: activators of S. stercoralis DAF-12 nuclear receptor; HEK293 ssDAF-12/GRIP1 lit1-tk-luc reporter, luminescence; % of 3 µM dafachronic acid response; activation, % at 6.8 µM; 370,000 tested, 1% active; AID 652126;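 active = activation above the mean over all tested compounds plus 3 SD, cut at about 0.9% in these data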;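 also: 0% = DMSO-only wells and 100% = 3 µM delta7-dafachronic acid wells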
hcDAF-12 act: activates DAF-12 receptor from parasite H. contortus; HEK293 hcDAF-12 lit1-tk-luc reporter, luminescence; 0% DMSO, 100% Δ7-dafachronic acid; activation, % at 6.8 µM; 370,000 tested, 1.4% active; AID 652067;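 active = activation above the mean of all tested compounds plus 3 SD, cut at about 5.5% in these data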;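 also: 100% = response to 3 µM Δ7-dafachronic acid high control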
Numbers without * were called inactive; x = not tested or not shown.

SMILES	DAX1 inh-1	DAX1 inh-2	AHR act	hgDAF-12 ag	ssDAF-12 act	hcDAF-12 act
Cc1ccccc1NC(=S)NCCc1c[nH]c2ccccc12	-1	1	22	2	0	6.0*
CCc1nc(SCC(=O)c2ccc(Cl)s2)c2oc3ccccc3c2n1	x	0	60*	x	x	x
COCCn1c(C)cc(/C=C2\NC(=S)N(C)C2=O)c1C	0	1	57*	-1	-2	0
Cc1noc(C)c1-c1ccc(C(=O)NC2CCCCC2)c2occc12	0	x	x	5	1.7*	-1
Cc1csc(NC(=O)c2ccc[nH]c2=O)n1	2	1	2	11*	-1	1
Cc1ccc(CNC(=O)C2CCCN(C(=O)Nc3ccc(F)cc3)C2)cc1 (configuration not stated)	-1	2	-1	-2	-2	-3
CCn1c2ccc(F)cc2c2nc3ccccc3nc21	0	0	59*	2	-1	1
COc1ccc(-c2cc(C(=O)Nc3ccc(NC(C)=O)cc3)[nH]n2)c(C)c1	2	x	x	9	-1	2
Cc1ccc2cccnc2c1NC(=S)NC(=O)c1ccccc1	0	0	69*	-2	0	2
CC(=O)Nc1ccc(S(=O)(=O)NCC(=O)OCC(=O)N2CCc3ccccc32)cc1	1	0	17	-1	0.9*	5
COc1ccc(C(=O)CC(Sc2ccccc2N)c2ccc(OC)cc2)cc1 (configuration not stated)	4.1*	2	x	10	1	5
COc1ccc(CN2CCC(Cc3ccccc3)CC2)c(C)c1C	0	4.3*	x	5	-2	-2
O=C1SC(c2ccccc2)=C/C1=C\N1CCCCC1	1	0	5	1	0	6.1*
Cc1csc2ncc(C(=O)NCc3ccccn3)c(=O)n12	0	0	47*	-2	-1	0
Cc1c(C)c2c(C)nn(-c3ccccc3)c2[nH]c1=O	0	1	96*	4	-1	3
CCCSCCCNC(=O)Cn1cc2c(n1)CCCCC2	1	2	1	1	-1	1
O=C(O)c1ccccc1C(=O)c1ccc(N2CCOCC2)c([N+](=O)[O-])c1	0	1	3	1	1.1*	2
NC(=O)N/N=C\c1cc(Br)ccc1O	-1	-1	28	-4	-2	1
COC(=O)Cc1[nH]c(=O)[nH]c1C(=O)OC	0	4.6*	1	6	-2	-1
CC(=O)Nc1ccc(S(=O)(=O)Nc2c(NC3CCCCC3)c3ccccc3oc2=O)cc1	0	0	4	0	-1	0
CC(OC(=O)CNC(=O)C1CCCCC1)C(=O)NCc1ccccc1 (configuration not stated)	0	1	2	-1	1.6*	0
COc1cccc(C(=O)Nc2cccc(NC(=O)c3ccccc3Cl)c2)c1	-1	0	1	-3	-1	-1
COC(=O)COc1ccc(S(=O)(=O)NCc2cccnc2)cc1C	0	0	4	-2	-1	0
Cc1cc(CNC(=O)Cn2nc(C)c([N+](=O)[O-])c2C)c2ccccc2n1	4.3*	0	4	-2	-2	-2
CN1C(=O)c2ccccc2N(C)C1c1ccc(F)cc1 (configuration not stated)	0	0	x	-1	-1	-1
SMILES	DAX1 inh-1	DAX1 inh-2	AHR act	hgDAF-12 ag	ssDAF-12 act	hcDAF-12 act
Cc1ccc(-c2cnc3c(Nc4cccc(OC(F)(F)C(F)F)c4)nccn23)cc1	-2	x	x	3	-1	-1
O=C(OC1CCOC1=O)c1cccc(S(=O)(=O)Nc2cccc(Cl)c2)c1 (configuration not stated)	0	1	-2	1	-1	0
Cc1nn(-c2ccc(Cl)cc2)c2sc(C(=O)N3CCN(c4ccccn4)CC3)cc12	1	2	77*	1	-1	-2
N#Cc1ccccc1NC(=O)CSC1=Nc2ccccc2C2CC=NN12 (configuration not stated)	0	-1	34	-1	-1	0
O=C(Nc1ccc(F)cc1)Nc1sccc1-c1nc2ccccc2s1	0	1	60*	2	-1	0
Cc1nn(-c2ccccc2)c(N)c1Sc1ccc([N+](=O)[O-])cc1	-1	0	4	4	-1	0
Cc1ccc(-c2nc3ncccc3o2)cc1NC(=O)c1ccco1	-1	-1	32	-1	-1	0
O=C1/C(=C/c2cccnc2)CCc2c1[nH]c1ccccc21	3	0	73*	13*	-1	1
COC(=O)CCCC1=CC2=C(c3ccccc3)C(=O)C(C)(OC(=O)C3CCCC3)C(=O)C2=CN1CC(C)C (configuration not stated)	0	0	1	3	-1	-5
CSc1nnc2c3ccccc3c3ccccc3c2n1	0	1	x	-1	1.2*	3
COc1ccc(/C=N/Nc2cc(N3CCOCC3)ncn2)c(OC)c1	0	-1	12	0	-2	-2
CC(=O)Nc1scc(C)c1-c1nc2ccccc2s1	0	3	43	-3	0	0
COCCNC(=O)c1ccc2c(c1)NC(=O)CS2	0	0	2	2	-2	0
N/C(Cc1cccc2ccccc12)=N\O	1	0	8	2	0	5.7*
CC(=O)Nc1cccc(NS(=O)(=O)c2cn(C)c(=O)n(C)c2=O)c1	1	0	1	-1	0	0
Cc1cc(SCC(=O)N/N=C/c2cccnc2)nc2c(C)cccc12	1	-1	10	1	-2	-1
COc1ccc(NC(=O)Nc2cccnc2)cc1	0	0	27	10	-2	0
C/C(=N\Nc1ccccc1Cl)c1ccc(-n2ccnc2)cc1	-1	2	0	1	-2	-2
Nc1nonc1-n1nnc(C(=O)N/N=C/c2cccc(F)c2)c1CN1CCCCCC1	0	4.7*	1	1	-2	-1
Cc1cccn2cc(CCNC(=O)c3ccc(Br)o3)nc12	1	1	32	5	1.3*	6.0*
O=C(N/N=C/c1cc(Br)ccc1O)Nc1ccccc1	0	0	51*	4	-1	3
On1c(-c2ccccc2)nc2ccc(Cl)cc21	3	1	4	12*	-1	3
COc1cc(Cl)c(C)cc1NC(=O)c1ccc2c(c1)OCO2	0	3	73*	2	-1	1
CCCCNC(=O)c1nc(-c2cccs2)oc1-c1ccc(Cl)cc1	-1	x	x	3	0.9*	-1
COc1cccc(NC(=O)c2c(F)cccc2F)c1	1	-1	6	7	-1	1
O=C(O)CCCCC1SCC2NC(=O)NC21 (configuration not stated)	1	5.8*	-1	-1	-2	0
CCOC(=O)CNC(=O)c1ccc(C)cc1	0	2	0	2	-1	1

Screens (PubChem)
